Measured values reported in PubChem BioAssay (Tox21).
Values joined by “and” are separate entries in the source; they are usually repeats but may differ in a detail not shown here. Identical values can stand only once. Results filed as inconclusive are left out. Active and inactive are the calls of the source. Unless noted, calls come from the whole dose curve; as a rule, active = well fitted curve in the direction sought with a large enough effect in the repeat runs; inconclusive = weak or mixed curves; inactive = no such curve, though single readings can be large; an effect the other way counts as inactive or inconclusive.

Key:
[1] = target: Thyrotropin receptor (Homo sapiens) (UniProt P16473); experiment: qHTS assay to identify small molecule agonists of the thyroid stimulating hormone receptor (TSHR) signaling pathway (AID 1224843; calls by dose curve; note: nearly all actives have a fitted effect of over 45% in size)
Chain of Thyrotropin receptor (Homo sapiens) (P16473 whole entry, looked up): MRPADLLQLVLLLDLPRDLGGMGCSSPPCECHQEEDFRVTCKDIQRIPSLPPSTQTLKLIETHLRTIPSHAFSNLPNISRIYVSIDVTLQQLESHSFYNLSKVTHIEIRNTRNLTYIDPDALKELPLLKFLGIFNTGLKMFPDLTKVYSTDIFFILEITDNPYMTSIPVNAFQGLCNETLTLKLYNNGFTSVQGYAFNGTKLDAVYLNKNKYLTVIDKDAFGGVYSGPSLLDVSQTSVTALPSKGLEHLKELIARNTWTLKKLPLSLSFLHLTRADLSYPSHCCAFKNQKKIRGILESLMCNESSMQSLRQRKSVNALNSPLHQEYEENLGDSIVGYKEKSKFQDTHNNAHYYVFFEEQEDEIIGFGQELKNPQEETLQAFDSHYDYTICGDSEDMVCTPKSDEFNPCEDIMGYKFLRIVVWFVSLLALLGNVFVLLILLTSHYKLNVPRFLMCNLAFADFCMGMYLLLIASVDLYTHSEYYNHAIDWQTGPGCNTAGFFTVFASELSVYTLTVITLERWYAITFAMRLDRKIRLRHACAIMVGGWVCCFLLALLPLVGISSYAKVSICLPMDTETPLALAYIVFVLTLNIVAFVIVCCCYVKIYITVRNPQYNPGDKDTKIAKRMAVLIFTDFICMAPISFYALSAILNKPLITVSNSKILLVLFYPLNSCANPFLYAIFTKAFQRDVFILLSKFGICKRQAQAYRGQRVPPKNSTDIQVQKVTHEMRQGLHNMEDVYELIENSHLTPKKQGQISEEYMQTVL
Procedure, shortened: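 HEK293/TSHR, 800 cells/well; cpd 30 min RT; add cAMP-d2 + anti-cAMP-cryptate, 1 h RT; fluorescence read on plate reader. 15-pt titration, n=3.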

[2] = qHTS assay to identify small molecule agonists of the hypoxia (HIF-1) signaling pathway - cell viability counter screen (AID 1224844; calls by dose curve; note: nearly all actives have a fitted effect of over 50% in size)
Procedure, shortened: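 Cytotoxicity was measured in parallel with the HRE-driven beta-lactamase readout: after 17 hrs of compound exposure at 37C, HRE-bla ME-180 cells received CellTiter-Glo and luminescence was recorded 30 min later.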

[3] = qHTS assay to identify small molecule agonists of H2AX (AID 1224845; active = well fitted activation curve with a large enough effect in the signal ratio in the repeat runs, not every such curve was filed as active; the % refers to the signal ratio)
Procedure, shortened: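 Wild-type CHO-K1 cells, plated overnight, exposed 3hr at 37C to 15 concentrations (0.76% DMSO final). Lysed, then HTRF anti-pH2AX (S139) cryptate and anti-H2AX-d2 antibodies, 24 hr room temperature; 665/620 nm emission read.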

[4] = qHTS assay to identify small molecule agonists of the hypoxia (HIF-1) signaling pathway (AID 1224846; active = well fitted activation curve with a large enough effect in the signal ratio in the repeat runs, not every such curve was filed as active; the % refers to the signal ratio)
Procedure, shortened: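 Compounds from the Tox21 10K library, dissolved in DMSO, are tested for induction of a hypoxia response element–controlled beta-lactamase reporter in ME-180 cells. Exposure lasts 17 hrs at 37C after a 5 hr settling period, followed by CCF4-AM FRET substrate.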

[5] = qHTS assay to identify small molecule agonists of H2AX - cell viability counter screen (AID 1224847; calls by dose curve; note: top concentration of the series differs between compounds; nearly all actives have a fitted effect of over 30% in size)
Procedure, shortened: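 After overnight plating of 1000 CHO-K1 cells per well, a 15-concentration compound series was applied for 3 hr at 37C. Luminescence from CellTiter-Glo, read following 30 min at room temperature, reflected cell viability.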

[6] = qHTS RealTime-Glo MT Cell Viability Assay in HepG2 cells - 24 hour (AID 1224867); note: nearly all actives have a fitted effect of over 50% in size
Procedure, shortened: (§1)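 Cells + NanoLuc/prosubstrate dispensed (600 cells/well) → 5 h at 37 C/5% CO2 → compounds in DMSO transferred → 40 h incubation at 37 C, luminescence read at 0, 8, 16, 24, 32, 40 h.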

[7] = qHTS RealTime-Glo MT Cell Viability Assay in HEK293 cells - 32 hour (AID 1224868); note: top concentration of the series differs between compounds; nearly all actives have a fitted effect of over 50% in size
Procedure, shortened: (§2)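 Tox21 10K qHTS, HEK293, 600 cells/well, RealTime-Glo reagent co-dispensed with cells; 5 h preincubation, compound by pintool, 37 C, luminescence at 0–40 h.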

[8] = A CellTox Green Cytotoxicity Assay to monitor cytotoxicity in HEK293 cells - 0 hour (AID 1224869); note: nearly all actives have a fitted effect of over 50% in size
Procedure, shortened: (§3)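 Cells (HEK293, 600/well) and dye reagent are dispensed together. After 5 h at 37 C, 23 nL compound is pinned in. Plates stay at 37 C for 40 h with fluorescence read at 0h, 8h, 16h, 24h, 32h and 40h.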

[9] = qHTS RealTime-Glo MT Cell Viability Assay in HepG2 cells - 40 hour (AID 1224870); note: nearly all actives have a fitted effect of over 50% in size
Procedure, shortened: (§4)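 HepG2 cells (600/well) mixed with RealTime-Glo MT reagent, settled 5 h at 37 C/5% CO2 before compound addition. Nonlytic NanoLuc luminescence from viable-cell prosubstrate reduction read repeatedly during 40 h treatment at 37 C.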

[10] = A CellTox Green Cytotoxicity Assay to monitor cytotoxicity in HEK293 cells - 40 hour (AID 1224871); note: nearly all actives have a fitted effect of over 45% in size
Procedure, shortened: as §3

[11] = qHTS RealTime-Glo MT Cell Viability Assay in HEK293 cells - 16 hour (AID 1224872)
Procedure, shortened: as §2

[12] = qHTS RealTime-Glo MT Cell Viability Assay in HepG2 cells - 8 hour (AID 1224873); note: nearly all actives have a fitted effect of over 55% in size
Procedure, shortened: as §4

[13] = qHTS RealTime-Glo MT Cell Viability Assay in HEK293 cells - 40 hour (AID 1224874); settings: RealTime-Glo luminescence; max response: active compounds read low; note: nearly all actives have a fitted effect of over 50% in size
Procedure, shortened: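 Real-time viability in HEK293: signal arises when living cells convert a prosubstrate for NanoLuc in the medium, so luminescence tracks viable cell number. Compound (23 nL, DMSO) added 5 h post-seeding; kinetic reads at 0–40 h, 37 C.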

[14] = A CellTox Green Cytotoxicity Assay to monitor cytotoxicity in HEK293 cells - 24 hour (AID 1224875); note: series mostly up to about 77 µM; nearly all actives have a fitted effect of over 45% in size
Procedure, shortened: as §3

[15] = A CellTox Green Cytotoxicity Assay to monitor cytotoxicity in HepG2 cells - 16 hour (AID 1224876); note: nearly all actives have a fitted effect of over 45% in size
Procedure, shortened: (§5)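 Cells and non-lytic dye reagent are dispensed together (600 HepG2 cells/well) and incubated 5 h before DMSO compound transfer. Kinetic fluorescence is then recorded in the same wells during 40 h at 37 C.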

[16] = qHTS RealTime-Glo MT Cell Viability Assay in HepG2 cells - 32 hour (AID 1224877); note: nearly all actives have a fitted effect of over 55% in size
Procedure, shortened: as §1

[17] = A CellTox Green Cytotoxicity Assay to monitor cytotoxicity in HepG2 cells - 24 hour (AID 1224878); note: nearly all actives have a fitted effect of over 45% in size
Procedure, shortened: as §5

[18] = A CellTox Green Cytotoxicity Assay to monitor cytotoxicity in HepG2 cells - 40 hour (AID 1224879); note: nearly all actives have a fitted effect of over 40% in size
Procedure, shortened: as §5

[19] = qHTS assay to identify small molecule antagonists of the estrogen related receptor (ERR) signaling pathway from Tox21 library (AID 1224848); note: nearly all actives have a fitted effect of over 50% in size
Procedure, shortened: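 Compounds dissolved in DMSO are pin-transferred onto ERR reporter cells (2,000 per well) that have settled for 6 h at 37 C. Plates then incubate 18 h at 37 C before ONE-Glo luciferase reagent and a luminescence read 30 min later.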

[20] = qHTS assay to identify small molecule agonists of the estrogen related receptor (ERR) signaling pathway from Tox21 library (AID 1224849; calls by dose curve; note: nearly all actives have a fitted effect of over 15% in size)
Procedure, shortened: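 Cells carrying the ERR reporter were plated and allowed to settle for 6 h, exposed to library compounds for 18 h at 37 C, then lysed with ONE-Glo and luminescence measured.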
% is set by controls: 0 for no effect and ±100 for the full control effect.

CC(=O)OCc1ccccc1
inactive: outcome [1] | outcome [2] | outcome [3] | outcome [4] | outcome [5] | Potency [6] | Potency [7] | outcome [8] | outcome [9] | Potency [10] | Potency [11] | Potency [12] | max response [13] -41.8% and -21% | Potency [14] | outcome [15] | outcome [16] | Potency [17] | Potency [18]

C=CC(=O)OCCC(=O)O
inactive: outcome [1] | outcome [2] | outcome [3] | outcome [4] | outcome [5] | outcome [19] | outcome [20] | Potency [6] | Potency [7] | outcome [8] | outcome [9] | Potency [10] | Potency [11] | Potency [12] | max response [13] -1.71% and -0.811% | Potency [14] | outcome [15] | outcome [16] | Potency [17] | Potency [18]

C=C(C)[C@H]1CC=C(C)C(=O)C1
inactive: outcome [1] | outcome [2] | outcome [3] | outcome [4] | outcome [5] | Potency [6] | Potency [7] | outcome [8] | outcome [9] | Potency [10] | Potency [11] | Potency [12] | max response [13] -1.87% and 0.747% | Potency [14] | outcome [15] | outcome [16] | Potency [17] | Potency [18]

O=C1C(c2[nH]c3ccccc3c2O)=Nc2ccccc21
inactive: outcome [1] | outcome [2] | outcome [3] | outcome [4] | outcome [5] | outcome [19] | outcome [20] | Potency [6] | Potency [7] | outcome [8] | outcome [9] | Potency [10] | Potency [11] | Potency [12] | max response [13] 4.84% | Potency [14] | outcome [15] | outcome [16] | Potency [17] | Potency [18]

Nc1ccc(Cl)c(N)c1
inactive: outcome [1] | outcome [2] | outcome [3] | outcome [4] | outcome [5] | Potency [6] | Potency [7] | outcome [8] | outcome [9] | Potency [10] | Potency [11] | Potency [12] | max response [13] -8.1% and -8.99% | Potency [14] | outcome [15] | outcome [16] | Potency [17] | Potency [18]

CC(C)c1cccc(C(C)C)c1
inactive: outcome [1] | outcome [2] | outcome [3] | outcome [4] | outcome [5] | outcome [19] | outcome [20] | Potency [6] | Potency [7] | outcome [8] | outcome [9] | Potency [10] | Potency [11] | Potency [12] | max response [13] 2.88% and 7.17% | Potency [14] | outcome [15] | outcome [16] | Potency [17] | Potency [18]

C=C(C)CNCC
inactive: outcome [1] | outcome [2] | outcome [3] | outcome [4] | outcome [5] | outcome [19] | outcome [20] | Potency [6] | Potency [7] | outcome [8] | outcome [9] | Potency [10] | Potency [11] | Potency [12] | max response [13] 0.995% and -23.9% | Potency [14] | outcome [15] | outcome [16] | Potency [17] | Potency [18]
